Assay outcomes from PubChem.
This is a sample that favours compounds with a hit; in the whole collection about 10% have one here.
ALDH1A1 inh: inhibitors of human aldehyde dehydrogenase 1A1. P00352. Purified ALDH1A1, NADH fluorescence, propionaldehyde substrate. Potency, µM (doses to about 75.3 µM), inactives show at the highest dose activity, negative = inhibition, most hits filed as inhibitors. 220,000 tested, 7.3% active;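 note: potency is the fitted concentration of half-maximal effect; plate controls were no enzyme wells and a reference inhibitor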
Target sequence (P00352 whole entry, looked up): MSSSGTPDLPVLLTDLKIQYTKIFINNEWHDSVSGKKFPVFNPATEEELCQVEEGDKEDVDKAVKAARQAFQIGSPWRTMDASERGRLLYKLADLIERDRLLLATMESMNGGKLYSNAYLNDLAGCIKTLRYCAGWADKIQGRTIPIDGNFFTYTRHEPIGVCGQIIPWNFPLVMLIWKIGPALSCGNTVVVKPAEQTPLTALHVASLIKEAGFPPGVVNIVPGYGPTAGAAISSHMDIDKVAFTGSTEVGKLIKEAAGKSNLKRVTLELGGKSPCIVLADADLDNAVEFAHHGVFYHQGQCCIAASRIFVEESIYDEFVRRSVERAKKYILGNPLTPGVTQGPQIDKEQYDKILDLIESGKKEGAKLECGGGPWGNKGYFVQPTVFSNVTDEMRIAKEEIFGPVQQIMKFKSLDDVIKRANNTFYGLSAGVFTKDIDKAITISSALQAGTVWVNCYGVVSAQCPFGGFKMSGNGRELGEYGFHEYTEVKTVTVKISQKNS
PNC inhibitor: inhibitors of perinucleolar compartment assembly. PC3M PTB-GFP, PNC prevalence imaging, 16 h; stronger effect = lower value. activity change (PNC), negative = inhibition, % at 10 µM. 140,000 tested, 3.1% active;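 active = readout at or below -70, meaning at least 70% loss of cells showing the perinucleolar compartment, a nuclear body marking cancer cells; inconclusive = readout between -30 and a set limit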;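 note: plate controls were DMSO wells for no effect and camptothecin positive control wells for full effect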
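PC3M cells stably expressing PTB-GFP, 750–1000 cells/well, treated 16 h at 37 °C with compound (23 nl of library stock), in duplicate. After paraformaldehyde fixation and Hoechst stain, imaged at 20x; PNC prevalence scored by image analysis.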
Lamin A splicing: changes lamin A minigene splicing in HeLa cells. HeLa LMNA splicing GFP/RFP minigene ratio, 48 h. Potency, µM (titrated, usually from 46.1 µM), for inactives: top-dose ratio change, negative = inhibition, most hits filed as inhibitors. 200,000 tested, 0.01% active. AID 1487; active = well fitted inhibition curve with a large enough effect in the signal ratio, with a control signal flat, not every such curve was filed as active; inconclusive = small, poorly fitted or top-dose-only effect, or effect the other way, or a change in a side signal; the % refers to the signal ratio; note: potency is the fitted concentration of half-maximal effect
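S3 HeLa stable clones carrying a lamin A-EGFP splicing minigene plus DsRed2 were seeded at 600 cells/well in Opti-MEM with 2% FBS, pin-dosed and incubated 48 h at 37°C. Acumen cytometry (488 nm) gave the GFP/RFP total-intensity ratio.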
KinaseGlo FLuc: blocks Kinase-Glo luciferase, a counter-screen artifact; Q27757; Kinase-Glo luciferase, ATP luminescence, 8 min; Potency, µM (series often up to 38.3 µM), inactives show top-dose activity change, negative = inhibition, usual class: inhibitors; 200,000 tested, 0.28% active; AID 1379; active = well fitted inhibition curve with a large enough effect; inconclusive = small, poorly fitted or top-dose-only effect; note: potency is the fitted concentration of half-maximal effect; nearly all actives have a fitted effect of over 60% in size
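Inhibition of Kinase-Glo luciferase light generation was assessed at 10 uM ATP in pH 7.2 imidazole buffer, with luminescence measured after eight minutes at ambient temperature.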
HPGD inh: blocks human HPGD enzyme activity | Potency, µM, inactives show at the top dose activity change, negative = inhibition, most hits filed as inhibitors | 150,000 tested, 4.3% active | purified HPGD, NADH fluorescence kinetic, PGE2 substrate; note: potency is the fitted concentration of half-maximal effect
Target sequence (P15428 whole entry, looked up): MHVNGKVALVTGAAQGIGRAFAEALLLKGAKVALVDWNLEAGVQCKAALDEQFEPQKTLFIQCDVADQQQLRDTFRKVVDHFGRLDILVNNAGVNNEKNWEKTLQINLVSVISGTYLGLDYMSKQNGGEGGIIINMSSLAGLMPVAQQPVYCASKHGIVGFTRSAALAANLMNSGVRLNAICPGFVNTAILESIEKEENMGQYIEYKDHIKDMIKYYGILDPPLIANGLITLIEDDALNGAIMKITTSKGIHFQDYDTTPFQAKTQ
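20 nM HPGD preincubated 15 min at room temperature with compound in 50 mM Tris-HCl pH 8, 0.01% Tween 20. Started with 1 mM NAD+ and 30 uM prostaglandin E2; NADH fluorescence (360/450 nm) read 5 times over 30-s intervals, last minus first.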
The depositor's hits bear a star; ? = inconclusive; / = no result shown; [ ] = remark or other dose. Unless noted, calls come from the whole dose curve; as a rule, active = well fitted inhibition curve with a large enough effect (not every such curve was filed as active); inconclusive = small, poorly fitted or top-dose-only effect, or another doubt; inactive = no such curve, though single readings can be large or run the other way. Unless noted, % is set by controls: 0 for no effect and ±100 for the full control effect.

SMILES | ALDH1A1 inh | PNC inhibitor | Lamin A splicing | KinaseGlo FLuc | HPGD inh
CCOC(=O)CCN1C(=O)[C@H]2[C@H]3[C@H](O)[C@H](O)C/C(=N/OC/C=C(\C)CCC=C(C)C)[C@@H]3CC[C@@H]2C1=O | 6.8%[13.5 µM] | / | / | / | /
Cc1nn(CCC#N)c(N)c1C1(O)C(=O)Nc2c(Cl)cc(Cl)cc21 (stereo not drawn) | 3.98µM* | / | / | / | /
O=C(N=Nc1c(O)[nH]c2ccccc12)c1ccco1 | -13.3% | / | -10.9%[46 µM] | 10µM* | /
O=[N+]([O-])c1ccc(/C=C/c2ccc3cccc([N+](=O)[O-])c3n2)cc1 | 5.0% | -9.3 | -11.5% | 2.1% | ?
CCC(=O)OC1=CN(Cc2ccccc2)S(=O)(=O)c2ccccc21 | / | / | -8.2%[46 µM] | / | /
O=C(CCSc1ccc(Cl)cc1)c1cccs1 | 0.355µM* | ? | ? | -3.5% | 20µM*
Cn1cccc1C(=O)N1CCC2(CCCN(Cc3ccccc3)C2)CC1 | -10.7% | / | / | -0.3% | -9.3%
Cc1ccc(NC(=O)CSCc2ccco2)cc1 | 22.4µM* | / | -11.3%[46 µM] | -1.5% | /
COc1cc(C(=O)N/N=C/c2sc(=O)n(-c3ccccc3)c2Cl)cc(OC)c1OC | ? | 1.8 | -24.1% | 3.3% | -0.6%
C[C@H]1C=C2C=C[C@H](C)[C@H](CC[C@@H]3C[C@@H](O)CC(=O)O3)[C@H]2[C@@H](OC(=O)[C@@H](C)CCO)C1 | ? | / | / | 0.9% | -8.8%
C=CC(C1=CC(=O)C=CC1=O)c1ccccc1 (stereo not drawn) | -13.0% | / | / | -0.5% | -9.2%
CN(Cc1ccc(-n2cccn2)cc1)Cc1nc(-c2cnccn2)no1 | 9.6% | / | / | 1.7% | /
CC(C)(C)c1ccc(Oc2ccc(NC(=O)CCCC(=O)O)cn2)cc1 | 7.1% | / | / | / | /
COc1ccc(-c2nc(C)c(CCNC(=O)c3ccc(F)c(F)c3)s2)cc1 | / | / | -0.2%[46 µM] | / | /
O=C(O)CNc1ccc(C(=O)O)cc1 | 6.2%[13.5 µM] | / | / | -1.6%[7.66 µM] | -3.3%
CC1(C)CNC(=O)c2sc(NC(=O)c3ccccc3)nc2C1 | ? | / | 1.5%[9.22 µM] | -3.5% | /
O=C(CSc1nnnn1-c1cccc2c1CCCC2)N1CCOCC1 | 7.94µM* | -19.4 | ? | 0.6% | ?
COc1cccc(NC(=O)C2CCC(CNS(=O)(=O)c3cccs3)CC2)c1 (stereo not drawn) | 12.6µM* | / | ? | 1.3% | /
CCN1CCCC1CNC(=O)c1ccc(-n2c(=O)c(=O)[nH]c3ccccc32)cc1 (stereo not drawn) | 5.6% | / | / | -1.0% | -5.2%
Cc1cc(C)n(C(=O)c2ccc(Cn3nc(C)c(Br)c3C)o2)n1 | -0.2% | -100.0* | -6.8% | -1.2% | -5.7%
Cc1nnc(NC(=O)C2c3ccccc3Oc3ccccc32)s1 | -14.2% | 204.6 | ? | 2.4% | 22.4µM*
CCN(c1cccc(C)c1)S(=O)(=O)c1ccc(N2CCCCS2(=O)=O)cc1 | / | / | 15.6%[46 µM] | / | /
CCN1CCN(C(=O)c2ccc(C(F)(F)F)cc2)CC1 | 11.9% | / | 5.4%[46 µM] | 1.7% | /
Cc1[nH]nc2c1C(c1ccc(O)cc1)C1=C(CC(C)(C)CC1=O)N2 (stereo not drawn) | ? | / | / | -2.8% | /
S=c1[nH]nc(-c2ccccn2)n1/N=C/c1cccc2ccccc12 | ? | ? | -4.0% | -4.9% | 3.55µM*
SMILES | ALDH1A1 inh | PNC inhibitor | Lamin A splicing | KinaseGlo FLuc | HPGD inh
CC1=C(C(=O)N(C)C)C(c2ccc(C)s2)NC(=S)N1 (stereo not drawn) | 25.1µM* | / | 17.9%[46 µM] | -3.9% | /
NC1=NC(c2ccccc2)N=C(Nc2ccccc2)N1 (stereo not drawn) | 11.3% | / | / | / | /
O=C(Nc1ccc2ccccc2c1)[C@@H]1C[C@H]1[C@@H](NP(=O)(c1ccccc1)c1ccccc1)c1ccccc1 | ? | -118.9* | 10.1% | -2.0% | ?
Cc1cnc(C(=O)Nc2ccccc2-n2cccc2)cn1 | 15.8µM* | -16.9 | 6.0% | -3.7% | -10.9%
C/C=C(\C)CN1CCN(c2cc(C)ccc2C)CC1 | 15.8µM* | -28.9 | 5.0% | -6.9% | -15.5%
Cc1ccc(NC(=O)CSc2nnc(NC(=O)CN3CCOCC3)s2)cc1 | ? | -116.6* | 1.6% | -0.9% | -17.1%
FC(F)(F)c1cccc(NC(=S)NNC(=S)Nc2cccc(C(F)(F)F)c2)c1 | 1.58µM* | / | / | / | /
COc1ccccc1-c1c(C)nn2c(N3CCN(c4ccc(Cl)cc4)CC3)cc(C)nc12 | / | / | -5.6%[46 µM] | / | /
COc1cc(/C=C(\C#N)C(=O)c2c(C)[nH]c3ccccc23)cc(OC)c1OC | 8.91µM* | 9.4 | -10.9% | / | /
O=C(CSc1nc2[nH]ncc2c(=O)n1-c1ccccc1Br)NCc1ccco1 | 12.6µM* | ? | 19.4% | -0.7% | -14.9%
COc1ccc(C)cc1-n1nnnc1SCC(=O)NC(=O)NCc1ccco1 | 12.6µM* | -81.0* | 6.9% | 1.6% | -14.2%
COc1ccc(N2C(C)=CS/C2=C(/C#N)c2nnc(N3CCOCC3)n2-c2ccccc2)cc1 | 22.4µM* | 6.9 | 3.2% | 6.5% | -6.4%
Cc1cccc(C)c1OCCn1nc(C(=O)O)c2ccccc2c1=O | 0.5% | 38.4 | -24.1% | -2.8% | -20.4%
COc1ccc(/C=C(/NC(=O)c2ccccc2Cl)C(=O)NCCCC(=O)O)cc1 | -1.5% | / | 2.2%[46 µM] | 5.6% | /
COc1ccc(CNC(=O)/C=C/c2ccco2)cc1OC | 3.55µM* | / | / | 12.2% | /
FC(F)(F)c1cccc(CNC(=S)Nc2ccccc2)c1 | -4.8% | / | 12.5%[9.22 µM] | 1.1% | /
N[C@H]1CCN(O)C1=O | -3.7% | / | / | 3.2% | -10.1%
Cc1c(/C(O)=C2/C(=O)C(=O)N(Cc3cccnc3)C2c2cccs2)cnn1-c1ccccc1 (stereo not drawn) | 1.12µM* | 8.2 | -2.9% | 2.5% | 20µM*
O=C(CCl)Nc1ccc(Oc2cnc3ccccc3n2)cc1 | 0.112µM* | 7.4 | ? | -3.1% | -16.0%
O=C(CSC1=NCCS1)Nc1ccc(S(=O)(=O)N2CCCCCC2)cc1 | ? | -26.8 | ? | 1.8% | ?
O=C1C=C(N2CCCCCC2)C2(CCCCC2)O1 | 8.91µM* | / | / | -0.1% | /
O=c1cc(-c2ccccc2)[nH]c2nc3ccccc3n12 | ? | ? | ? | 12.6µM* | ?
O=C(NCc1ccco1)c1csc2c1CCCC2 | ? | / | ? | -0.1% | /
Cc1ccc(C(C(=O)NC(C)(C)C)N(Cc2ccco2)C(=O)Cn2nnc(-c3cccs3)n2)cc1 (stereo not drawn) | 3.1% | 16.6 | -3.8% | -1.8% | -0.8%
CCC1(C)Cc2c(sc(NC(=O)CCC(=O)O)c2C#N)CO1 (stereo not drawn) | 11.0% | ? | 1.7% | -6.0% | -8.4%
CCOc1cccc2cc(C(=O)N3CCN(C/C=C/c4ccccc4)CC3)c(=O)oc12 | 14.1µM* | 66.6 | -12.3% | 2.1% | -21.3%
O=C(CNC(=O)c1ccccc1)N/N=C/c1cc(Br)ccc1O | 8.2% | -28.1 | ? | -0.2% | -10.3%
